From PubChem BioAssay (NCATS)
Where “and” joins values, the source holds several entries; their conditions need not be identical. Equal values may be shown once. Results filed as inconclusive are left out. Calls of active or inactive are those of the source. Unless noted, the call rests on the fitted dose curve.

What was measured:
[1] = biological target: Estrogen receptor (Homo sapiens) (UniProt P03372); experiment: qHTS assay for small molecule agonists of estrogen receptor alpha signaling (AID 588514); conditions: ER-alpha-UAS-bla HEK293, beta-lactamase ratio, 18 h; series mostly up to 76.8 µM;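 further: 0% = vehicle only and 100% = reference agonist; nearly all actives have a fitted effect of over 70% in size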
Summary of the method: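 ER-alpha-UAS-bla GripTite HEK293 cells, 5000/well in 2% charcoal/dextran-stripped FBS medium, treated with compound titrations 18 h at 37 C. CCF4 beta-lactamase read by fluorescence after 2 h RT; normalised to 20 nM 17-beta-estradiol (100%) and DMSO (0%), Hill fit for EC50 and efficacy.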

[2] = biological target: Glucocorticoid receptor (Homo sapiens) (UniProt P04150); experiment: qHTS assay for small molecule agonists of glucocorticoid receptor signaling (AID 588532; active means well fitted curve in the direction sought with a large enough effect in the signal ratio, with a control signal flat; the % refers to the signal ratio;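 further: 100% = dexamethasone at 0.1 µM and 0% = DMSO only wells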); conditions: HeLa MMTV-bla, beta-lactamase ratio, agonist, 18 h; stronger effect = higher value; percent of dexamethasone control, DMSO zero
Summary of the method: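 MMTV-bla HeLa, beta-lactamase reporter; medium with 1% charcoal/dextran-stripped FBS; cpds up to 92 uM, 18 h, 37 C; CCF4 readout 460/530 nm; Hill fit → EC50, efficacy vs 0.1 uM dexamethasone = 100%.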

[3] = biological target: Glucocorticoid receptor (Homo sapiens) (UniProt P04150); experiment: qHTS assay for small molecule antagonists of glucocorticoid receptor signaling (AID 588533; active means well fitted inhibition curve with a large enough effect in the signal ratio, with a control signal flat, not every such curve was filed as active; the % refers to the signal ratio;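 further: cells stimulated with 2 nM dexamethasone as agonist; on the % scale 0 is the no-effect control and ±100 the full control effect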); conditions: HeLa MMTV-bla, GRE beta-lactamase ratio, antagonist mode, 18 h; series mostly up to 76.8 µM
Summary of the method: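 Antagonist-mode qHTS: compound titrations added to GRE-bla HeLa cells, then dexamethasone 2 nM final; 18 h, 37 C. CCF4 FRET fluorescence normalized to dexamethasone and DMSO; IC50 from Hill fit.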

[4] = biological target: Peroxisome proliferator-activated receptor delta (Homo sapiens) (UniProt Q03181); experiment: qHTS assay for small molecule agonists of peroxisome proliferator-activated receptor delta signaling (AID 588534); conditions: HEK293T PPARdelta-UAS-bla, beta-lactamase ratio, 18 h; series mostly up to 76.7 µM;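 further: 0% = DMSO basal wells and 100% = positive control agonist at 10 µM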
Summary of the method: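 Cells carrying a PPAR-delta beta-lactamase reporter were treated with compounds for 18 h at 37 °C in agonist mode. CCF4 fluorescence was read after 2 h; EC50 and efficacy from Hill fits.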

[5] = qHTS assay for small molecule antagonists of peroxisome proliferator-activated receptor delta signaling (AID 588535; active means well fitted inhibition curve with a large enough effect in the signal ratio, with a control signal flat, not every such curve was filed as active; the % refers to the signal ratio;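 on max response: cells co-treated with a PPAR-delta agonist as stimulator during compound exposure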); conditions: HEK293T PPARd-UAS-bla, beta-lactamase FRET ratio, 18 h; 460 nm channel
Summary of the method: (§1)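 Reporter: UAS-bla under PPAR-delta response element, HEK293T host. Medium: 2% charcoal/dextran FBS. Dosing: titration, 18 hrs, 37 C. Detection: CCF4, 2 hrs RT, 405 ex/460 and 530 em.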

[6] = biological target: Peroxisome proliferator-activated receptor delta (Homo sapiens) (UniProt Q03181); experiment: as above; conditions: HEK293T PPARd-UAS-bla, beta-lactamase FRET ratio, 18 h; series mostly up to 76.7 µM
Summary of the method: as §1

[7] = biological target: Peroxisome proliferator-activated receptor gamma (Homo sapiens) (UniProt P37231); experiment: qHTS assay for small molecule agonists of peroxisome proliferator-activated receptor gamma signaling (AID 588536; active means well fitted curve in the direction sought with a large enough effect in the signal ratio, with a control signal flat, not every such curve was filed as active; the % refers to the signal ratio;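 further: 0% = DMSO basal wells and 100% = rosiglitazone at 2 µM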); conditions: HEK293 PPARg-UAS-bla, beta-lactamase ratio, 16 h, percent of rosiglitazone response, DMSO as zero; series mostly up to 76.7 µM
Summary of the method: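 PPAR-gamma-UAS-bla HEK293 cells in medium with 1% charcoal/dextran-treated FBS were exposed to compounds for 16 h at 37 C. Beta-lactamase activity was read with CCF4 substrate (405 nm excitation, 460/530 nm emission).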

[8] = biological target: Peroxisome proliferator-activated receptor gamma (Homo sapiens) (UniProt P37231); experiment: qHTS assay for small molecule antagonists of peroxisome proliferator-activated receptor gamma signaling (AID 588537; active means well fitted inhibition curve with a large enough effect in the signal ratio, with a control signal flat, not every such curve was filed as active; the % refers to the signal ratio;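 further: reporter cells co-stimulated with 50 nM rosiglitazone agonist during compound treatment; % of control where 0% means no effect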); conditions: HEK293 PPARg-UAS-bla, beta-lactamase ratio, antagonist mode; series mostly up to 76.8 µM
Summary of the method: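 We seeded GeneBLAzer HEK293 reporter cells at 3000 per well, allowed 6-6.5 h attachment at 37 C, then co-treated with test compound titrations and 50 nM rosiglitazone overnight (16 h). Inhibition was quantified from 460/530 nm emission ratios.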

[9] = biological target: Ubiquitin carboxyl-terminal hydrolase 1 (Homo sapiens) (UniProt O94782); experiment: Inhibitors of USP1/UAF1: Pilot qHTS (AID 504865; active means well fitted curve in the direction sought with a large enough effect; an effect the other way counts as inactive or inconclusive; further: nearly all actives have a fitted effect of over 35% in size; further: potency means the concentration at half of the fitted maximal effect); conditions: purified USP1/UAF1, Ub-rhodamine cleavage fluorescence; series mostly up to 114 µM
Summary of the method: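 Enzyme-free wells gave the negative control, while test wells held 1nM USP1/UAF1 preincubated with compound for 15 min at room temperature. Ub-Rho at 150nM final started the reaction, and fluorescence at 480/540 nm was recorded kinetically.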

[10] = biological target: Estrogen receptor (Homo sapiens) (UniProt P03372); experiment: qHTS assay for small molecule antagonists of estrogen receptor alpha signaling (AID 588513; active means well fitted curve in the direction sought with a large enough effect in the signal ratio, with a control signal flat, not every such curve was filed as active; the % refers to the signal ratio; further: on the % scale 0 is the no-effect control and ±100 the full control effect); conditions: ER-alpha-UAS-bla HEK293, beta-lactamase ratio, antagonist mode; series mostly up to 76.9 µM
Summary of the method: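 Antagonist-mode qHTS in ER-alpha-UAS-bla HEK 293 cells: compound titration, 0.5nM estradiol for 18 h, CCF4 fluorescence, Hill-derived IC50.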

[11] = biological target: Androgen receptor (Homo sapiens) (UniProt P10275); experiment: qHTS assay for small molecule agonists of androgen receptor signaling (AID 588515; active means well fitted curve in the direction sought with a large enough effect in the signal ratio, with a control signal flat; the % refers to the signal ratio; further: on the % scale 0 is the no-effect control and ±100 the full control effect); conditions: AR-UAS-bla HEK293, beta-lactamase ratio, agonist 16 h; stronger effect = higher value
Summary of the method: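 EC50 and efficacy came from Hill fits of titrations (up to 92 uM) normalized to 30 nM R1881 as 100% and DMSO as 0%. Compound exposure was 16 h at 37 C on AR-UAS-bla HEK293 cells, with a 405/460/530 nm CCF4 fluorescence read.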

[12] = biological target: Vitamin D3 receptor (Homo sapiens) (UniProt P11473); experiment: qHTS assay for small molecule antagonists of vitamin D receptor signaling (AID 588541); conditions: HEK293T VDR-UAS-bla, beta-lactamase ratio, antagonist mode; series mostly up to 76.7 µM;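 further: receptor activated by calcitriol during compound treatment; on the % scale 0 is the no-effect control and ±100 the full control effect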
Summary of the method: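 VDR-UAS-bla HEK293T cells (2000/well, 2% charcoal-stripped FBS) were treated with titrated compounds plus 1-alpha,25-dihydroxyvitamin D3 (50 nM or 3 nM final) for 16 h at 37 C. CCF4 beta-lactamase fluorescence was read; Hill fits gave IC50.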

[13] = biological target: Vitamin D3 receptor (Homo sapiens) (UniProt P11473); experiment: qHTS assay for small molecule agonists of vitamin D receptor signaling (AID 588543); conditions: HEK293T VDR-UAS-bla, beta-lactamase ratio, 16 h; series mostly up to 76.8 µM;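 further: 0% = DMSO basal and 100% = reference agonist control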
Summary of the method: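 Measured: β-lactamase reporter activity (CCF4, 405 nm excitation, 460/530 nm emission) in HEK293T VDR-UAS-bla cells after 16 h compound exposure at 37 °C. Normalization against 50 nM 1α,25-dihydroxyvitamin D3 and DMSO; Hill-fit EC50.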

[14] = biological target: Bile acid receptor (Homo sapiens) (UniProt Q96RI1); experiment: qHTS assay for small molecule antagonists of farnesoid X receptor signaling (AID 588526); conditions: HEK293T FXR-UAS-bla, beta-lactamase ratio, antagonist mode; series mostly up to 76.7 µM; further: potency means the concentration at half of the fitted maximal effect
Summary of the method: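 Concentration-response titrations were fitted to the Hill equation for half-maximal inhibition and maximal response, with data normalised to 50 uM chenodeoxycholic acid and DMSO control wells. Cells: FXR-UAS-bla HEK293T, dialyzed FBS.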

[15] = biological target: DNA dC->dU-editing enzyme APOBEC-3G (Homo sapiens) (UniProt Q9HC16); experiment: qHTS for inhibitors of Vif-A3G interactions: Validation (AID 588379; active means well fitted curve in the direction sought with a large enough effect; an effect the other way counts as inactive or inconclusive; further: 0% is about no effect); conditions: Vif-A3G protein interaction assay; series mostly up to 46.1 µM
Summary of the method: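 HeLa cells stably expressing Vif and A3G-eYFP, 700 cells/well, incubated overnight at 37 deg C, then exposed to compound overnight at 37 deg C. Inhibition of Vif-mediated degradation read as increased yellow fluorescence (Ex 488/Em 500-530) by laser-scanning cytometry.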

[16] = biological target: Bile acid receptor (Homo sapiens) (UniProt Q96RI1); experiment: qHTS assay for small molecule agonists of farnesoid X receptor signaling (AID 588527); conditions: HEK293T FXR-UAS-bla, beta-lactamase ratio, 16 h; stronger effect = higher value;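 further: 0% = vehicle basal and 100% = reference agonist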
Summary of the method: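 FXR-UAS-bla HEK293T, 10% dialyzed FBS; cpds up to 92 uM titration, 16 h 37 C; CCF4 dye 2 h RT; fluorescence. Normalized to chenodeoxycholic acid 100 uM (100%) and DMSO (0%); Hill fit gives EC50, efficacy.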

[17] = qHTS for Inhibitors of ATXN expression: Validation (AID 588378; active means well fitted curve in the direction sought with a large enough effect; an effect the other way counts as inactive or inconclusive; further: on the % scale 0 is the no-effect control and ±100 the full control effect; nearly all actives have a fitted effect of over 75% in size); conditions: cell-based ATXN2 expression reporter assay, luminescence; series mostly up to 57.1 µM
Summary of the method: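 After a 2 h attachment and 24 h compound incubation, HEK293-ATXN2-FFLuc wells are read for fluorescence at 405 nm excitation/525 nm emission as a viability measure, then for Bright-Glo luminescence reflecting ATXN2 expression.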

[18] = qHTS for Inhibitors of ATXN expression: Validation of Cytotoxic Assay (AID 588349; active means well fitted curve in the direction sought with a large enough effect; an effect the other way counts as inactive or inconclusive; further: on the % scale 0 is the no-effect control and ±100 the full control effect); conditions: cytotoxicity counter-screen for ATXN expression inhibitors, cell viability; series mostly up to 57.1 µM
Summary of the method: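 HEK293 cells treated with titrated compound for 72 hr at 37 degrees C; viability read as intracellular ATP by CellTiter Glo luminescence.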

[19] = biological target: Androgen receptor (Homo sapiens) (UniProt P10275); experiment: qHTS assay for small molecule antagonists of androgen receptor signaling (AID 588516; active means well fitted curve in the direction sought with a large enough effect in the signal ratio, with a control signal flat, not every such curve was filed as active; the % refers to the signal ratio; further: on the % scale 0 is the no-effect control and ±100 the full control effect); conditions: AR-UAS-bla HEK293, beta-lactamase ratio, antagonist mode, 16 h; series mostly up to 76.8 µM
Summary of the method: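 Compounds tested in titration against 10 nM R1881 in AR-responsive bla reporter HEK 293 cells; CCF4 fluorescence (460/530 nm) after 16 h exposure gave IC50 and efficacy.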

DNA dC->dU-editing enzyme APOBEC-3G (Homo sapiens), sequence (Q9HC16 whole entry, looked up): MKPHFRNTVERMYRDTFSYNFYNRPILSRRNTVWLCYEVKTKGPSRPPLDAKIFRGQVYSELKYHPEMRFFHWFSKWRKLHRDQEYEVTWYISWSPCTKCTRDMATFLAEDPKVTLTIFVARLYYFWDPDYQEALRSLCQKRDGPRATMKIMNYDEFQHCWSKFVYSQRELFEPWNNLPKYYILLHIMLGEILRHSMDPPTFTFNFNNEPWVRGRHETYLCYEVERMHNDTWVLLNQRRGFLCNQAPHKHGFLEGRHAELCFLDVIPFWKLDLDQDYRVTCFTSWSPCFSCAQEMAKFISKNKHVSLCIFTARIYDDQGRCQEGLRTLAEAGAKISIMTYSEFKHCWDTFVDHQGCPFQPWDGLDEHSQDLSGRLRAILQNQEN
Peroxisome proliferator-activated receptor gamma (Homo sapiens), sequence (P37231 whole entry, looked up): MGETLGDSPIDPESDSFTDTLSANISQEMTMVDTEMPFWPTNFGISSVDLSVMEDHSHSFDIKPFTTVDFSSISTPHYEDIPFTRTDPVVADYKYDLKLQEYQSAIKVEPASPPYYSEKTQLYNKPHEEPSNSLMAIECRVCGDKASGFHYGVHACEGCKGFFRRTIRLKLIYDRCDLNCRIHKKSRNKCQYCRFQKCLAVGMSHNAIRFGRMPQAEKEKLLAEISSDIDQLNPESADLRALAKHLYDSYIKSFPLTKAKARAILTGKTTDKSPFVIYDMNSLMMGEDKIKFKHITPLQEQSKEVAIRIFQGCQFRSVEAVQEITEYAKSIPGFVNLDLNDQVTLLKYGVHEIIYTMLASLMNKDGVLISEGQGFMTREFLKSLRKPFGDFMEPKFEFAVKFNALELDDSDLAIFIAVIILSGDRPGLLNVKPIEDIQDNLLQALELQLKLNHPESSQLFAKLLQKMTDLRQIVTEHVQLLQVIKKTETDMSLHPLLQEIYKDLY
Vitamin D3 receptor (Homo sapiens), sequence (P11473 whole entry, looked up): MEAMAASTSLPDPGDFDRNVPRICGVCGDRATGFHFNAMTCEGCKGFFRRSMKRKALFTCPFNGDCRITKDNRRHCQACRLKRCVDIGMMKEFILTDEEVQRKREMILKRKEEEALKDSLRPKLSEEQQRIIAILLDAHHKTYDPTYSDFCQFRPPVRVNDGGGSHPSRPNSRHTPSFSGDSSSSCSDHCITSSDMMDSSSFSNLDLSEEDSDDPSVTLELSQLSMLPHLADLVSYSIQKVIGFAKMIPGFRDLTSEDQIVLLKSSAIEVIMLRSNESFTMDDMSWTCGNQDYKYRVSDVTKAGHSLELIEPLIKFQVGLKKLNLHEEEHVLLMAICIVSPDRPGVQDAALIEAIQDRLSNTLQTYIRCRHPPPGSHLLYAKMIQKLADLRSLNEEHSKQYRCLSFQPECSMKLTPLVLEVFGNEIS
Estrogen receptor (Homo sapiens), sequence (P03372 whole entry, looked up): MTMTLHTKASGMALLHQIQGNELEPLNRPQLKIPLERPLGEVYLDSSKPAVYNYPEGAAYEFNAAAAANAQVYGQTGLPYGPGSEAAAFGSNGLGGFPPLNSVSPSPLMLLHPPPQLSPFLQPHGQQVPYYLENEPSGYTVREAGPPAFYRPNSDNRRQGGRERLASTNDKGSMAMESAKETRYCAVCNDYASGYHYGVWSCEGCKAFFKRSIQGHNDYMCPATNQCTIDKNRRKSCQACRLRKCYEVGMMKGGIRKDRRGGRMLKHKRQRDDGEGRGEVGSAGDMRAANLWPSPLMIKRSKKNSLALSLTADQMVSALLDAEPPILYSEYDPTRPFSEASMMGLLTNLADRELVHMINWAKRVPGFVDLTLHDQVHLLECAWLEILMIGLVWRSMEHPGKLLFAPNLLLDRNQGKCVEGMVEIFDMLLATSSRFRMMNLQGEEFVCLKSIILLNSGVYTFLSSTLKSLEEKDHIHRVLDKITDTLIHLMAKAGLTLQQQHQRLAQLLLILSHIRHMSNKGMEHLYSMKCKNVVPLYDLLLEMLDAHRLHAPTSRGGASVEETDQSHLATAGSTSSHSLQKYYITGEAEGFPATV
Bile acid receptor (Homo sapiens), sequence (Q96RI1 whole entry, looked up): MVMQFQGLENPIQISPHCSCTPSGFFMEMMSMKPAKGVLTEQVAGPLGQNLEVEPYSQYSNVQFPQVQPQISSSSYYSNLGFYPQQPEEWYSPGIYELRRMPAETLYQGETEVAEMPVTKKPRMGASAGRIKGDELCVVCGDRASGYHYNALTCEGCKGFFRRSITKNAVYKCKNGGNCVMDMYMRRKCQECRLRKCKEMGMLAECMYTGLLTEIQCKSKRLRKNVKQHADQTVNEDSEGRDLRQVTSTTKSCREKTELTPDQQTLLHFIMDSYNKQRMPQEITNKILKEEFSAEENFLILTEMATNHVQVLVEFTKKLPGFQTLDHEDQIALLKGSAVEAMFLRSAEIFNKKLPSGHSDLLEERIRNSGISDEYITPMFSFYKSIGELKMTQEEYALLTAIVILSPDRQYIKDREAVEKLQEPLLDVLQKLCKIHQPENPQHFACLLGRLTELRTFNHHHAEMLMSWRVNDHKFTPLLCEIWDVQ
Androgen receptor (Homo sapiens), sequence (P10275 whole entry, looked up): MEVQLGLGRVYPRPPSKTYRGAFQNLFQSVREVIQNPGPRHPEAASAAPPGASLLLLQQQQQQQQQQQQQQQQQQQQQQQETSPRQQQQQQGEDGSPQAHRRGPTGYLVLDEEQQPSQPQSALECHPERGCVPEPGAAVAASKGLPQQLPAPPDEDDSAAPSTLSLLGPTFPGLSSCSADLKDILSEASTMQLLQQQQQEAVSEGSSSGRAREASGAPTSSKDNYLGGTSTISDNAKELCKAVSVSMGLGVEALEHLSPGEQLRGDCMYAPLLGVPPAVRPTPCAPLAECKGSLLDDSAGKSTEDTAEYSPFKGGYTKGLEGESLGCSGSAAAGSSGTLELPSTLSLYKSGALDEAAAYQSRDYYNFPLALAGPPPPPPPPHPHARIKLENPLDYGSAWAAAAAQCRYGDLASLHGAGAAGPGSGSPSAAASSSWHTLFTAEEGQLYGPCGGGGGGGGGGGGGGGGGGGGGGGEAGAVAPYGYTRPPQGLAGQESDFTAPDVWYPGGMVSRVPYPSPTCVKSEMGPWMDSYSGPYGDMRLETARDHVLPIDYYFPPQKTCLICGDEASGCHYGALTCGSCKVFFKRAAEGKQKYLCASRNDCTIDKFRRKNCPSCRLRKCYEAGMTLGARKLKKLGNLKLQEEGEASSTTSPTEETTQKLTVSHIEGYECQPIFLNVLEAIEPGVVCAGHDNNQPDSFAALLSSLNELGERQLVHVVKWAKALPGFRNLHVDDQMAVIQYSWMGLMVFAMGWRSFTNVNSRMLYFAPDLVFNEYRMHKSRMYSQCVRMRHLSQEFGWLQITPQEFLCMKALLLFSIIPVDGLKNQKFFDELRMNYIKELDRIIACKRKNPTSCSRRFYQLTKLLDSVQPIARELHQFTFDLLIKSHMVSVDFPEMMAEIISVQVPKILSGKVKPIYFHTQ
Peroxisome proliferator-activated receptor delta (Homo sapiens), sequence (Q03181 whole entry, looked up): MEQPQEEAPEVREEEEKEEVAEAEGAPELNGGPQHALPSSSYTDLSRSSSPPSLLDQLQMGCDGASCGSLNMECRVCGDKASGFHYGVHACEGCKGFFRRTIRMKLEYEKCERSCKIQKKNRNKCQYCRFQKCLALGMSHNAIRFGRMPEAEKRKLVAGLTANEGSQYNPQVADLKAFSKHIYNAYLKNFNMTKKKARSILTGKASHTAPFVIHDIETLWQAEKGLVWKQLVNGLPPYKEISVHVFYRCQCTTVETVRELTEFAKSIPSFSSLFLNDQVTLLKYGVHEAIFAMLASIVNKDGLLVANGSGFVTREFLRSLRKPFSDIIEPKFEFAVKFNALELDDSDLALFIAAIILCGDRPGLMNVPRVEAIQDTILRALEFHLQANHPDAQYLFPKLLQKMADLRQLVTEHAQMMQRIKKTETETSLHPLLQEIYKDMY
Ubiquitin carboxyl-terminal hydrolase 1 (Homo sapiens), sequence (O94782 whole entry, looked up): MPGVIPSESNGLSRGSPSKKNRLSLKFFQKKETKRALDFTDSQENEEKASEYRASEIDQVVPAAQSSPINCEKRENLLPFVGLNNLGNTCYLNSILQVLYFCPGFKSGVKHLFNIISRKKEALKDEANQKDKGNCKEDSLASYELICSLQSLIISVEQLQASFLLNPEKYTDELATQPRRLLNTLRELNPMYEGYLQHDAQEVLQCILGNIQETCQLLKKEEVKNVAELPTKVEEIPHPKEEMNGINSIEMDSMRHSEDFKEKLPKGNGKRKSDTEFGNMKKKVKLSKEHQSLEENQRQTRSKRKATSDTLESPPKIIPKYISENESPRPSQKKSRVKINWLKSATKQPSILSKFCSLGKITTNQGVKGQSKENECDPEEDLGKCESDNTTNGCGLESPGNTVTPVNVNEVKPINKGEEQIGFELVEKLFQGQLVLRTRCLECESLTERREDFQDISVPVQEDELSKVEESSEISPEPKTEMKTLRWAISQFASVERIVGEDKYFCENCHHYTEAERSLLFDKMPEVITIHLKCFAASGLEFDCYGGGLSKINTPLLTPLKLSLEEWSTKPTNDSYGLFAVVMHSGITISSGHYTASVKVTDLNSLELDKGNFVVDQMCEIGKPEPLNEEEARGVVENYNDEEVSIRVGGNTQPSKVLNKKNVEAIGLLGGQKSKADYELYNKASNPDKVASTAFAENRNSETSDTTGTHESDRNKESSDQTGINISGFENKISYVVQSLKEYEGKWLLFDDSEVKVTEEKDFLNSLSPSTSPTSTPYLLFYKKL

COP(=S)(OC)Oc1cc(Cl)c(Cl)cc1Cl
inactive: Potency [1] | activation [2] -3.3% | Potency [3] | outcome [4] | outcome [6] | outcome [7] | outcome [8]
28.8%: max response [5]

COc1cc(OC)c(OC)cc1C=O
inactive: Potency [9] | outcome [10] | Potency [1] | activation [11] -8.64% | activation [2] 3.74% | Potency [3] | outcome [7] | Potency [12] | outcome [13]

COP(=S)(OC)Oc1ccc(SC)c(C)c1
inactive: Potency [9] | outcome [10] | Potency [1] | activation [2] -2.46% and 5.56% | Potency [3] | outcome [4] | outcome [6] | outcome [7] | outcome [8] | Potency [12] | outcome [13]
3.56%: max response [5]

[N-]=[N+]=CC(=O)OC[C@H](N)C(=O)O
46.8%: max response [5]
inactive: Potency [14] | outcome [4] | outcome [6] | Potency [12] | outcome [13]

Clc1cccc(SC2CCNCC2)n1
inactive: Potency [9] | outcome [15]

O=C(O)c1ccc(S(=O)(=O)N(Cl)Cl)cc1
inactive: activation [16] 0.222%

Oc1ccc(Cl)cc1
-18.6%: max response [5]
inactive: Potency [9] | outcome [4] | outcome [6] | outcome [7] | outcome [8] | Potency [12] | outcome [13]

O=C1c2ccccc2C(=O)C1C(=O)C(c1ccccc1)c1ccccc1
active: Potency [9] 31.6 µM
inactive: activation [16] -2.98% | activation [2] -2.9% | outcome [8]

CN(C)c1ccc2nc3ccc(=[N+](C)C)cc-3sc2c1
inactive: activation [16] -2.46%

C=CCN1C[C@H](C)N([C@H](c2ccc(C(=O)N(CC)CC)cc2)c2cccc(OC)c2)C[C@H]1C
inactive: Potency [9] | outcome [15]

CN1C[C@H](C(=O)N[C@]2(C)O[C@@]3(O)[C@@H]4CCCN4C(=O)[C@H](Cc4ccccc4)N3C2=O)C=C2c3cccc4[nH]cc(c34)C[C@H]21
inactive: outcome [10] | Potency [1] | activation [16] 2.53% | activation [2] -6.8% | outcome [13]
active: Potency [14] 39.8 µM

CCC(C)(C)c1ccc(O)cc1
inactive: outcome [10] | Potency [14] | activation [16] -0.511% and -0.445% | activation [2] -4.8% | Potency [3] | outcome [7] | outcome [8] | Potency [12] | outcome [13]

CC(C)NC(C)C
inactive: Potency [9] | outcome [10] | Potency [1] | activation [2] -3.7% | Potency [3] | outcome [4] | outcome [7] | Potency [12] | outcome [13]

Cc1cc(=O)n(-c2ccccc2)n1C
inactive: Potency [9] | activation [16] 1.08%

O=C(CCCN1CCC2(CC1)C(=O)NCN2c1ccccc1)c1ccc(F)cc1
inactive: Potency [9] | outcome [17] | outcome [15]

NCCc1ccc(O)cc1
inactive: Potency [9] | outcome [18] | outcome [17] | outcome [10] | Potency [1] | activation [2] 18.1% | Potency [3] | outcome [4] | outcome [6] | outcome [7]
-1.35%: max response [5]

COC(=O)C(c1ccccc1)C1CCCCN1 (centres undefined)
inactive: Potency [9] | Potency [1] | activation [11] 0.332% | outcome [19] | Potency [14] | activation [16] -2.4% | activation [2] 2.14% | Potency [3] | outcome [7] | outcome [8] | Potency [12] | outcome [13]

CCCCOC(=O)CC(CC(=O)OCCCC)(OC(C)=O)C(=O)OCCCC
inactive: activation [16] 1.49% | outcome [4]

Nc1ccccc1
inactive: activation [2] -2.91% | Potency [3] | outcome [4] | outcome [6] | outcome [7] | outcome [8] | outcome [13]
1.43%: max response [5]

Cc1cc(C)nc(NS(=O)(=O)c2ccc(N)cc2)n1
inactive: activation [16] 1.04% and -0.0754% | outcome [4]

Cc1noc(NS(=O)(=O)c2ccc(N)cc2)c1C
inactive: activation [16] 1.48% | outcome [4]

Nc1nc(Cl)nc2c1ncn2[C@H]1C[C@H](O)[C@@H](CO)O1
inactive: activation [16] -0.12% | outcome [4]

O=C(O)c1cc(-c2ccccc2)nc2ccccc12
inactive: activation [16] -1.96%

O=C(O)Cc1cccc2ccccc12
inactive: activation [16] -0.869% and 1.54% | outcome [4]

CCCCOC(=O)c1ccc(O)cc1
inactive: activation [16] 2.27% | outcome [4]

O=C(O)CCCCC(=O)O
inactive: activation [16] -1.88% | outcome [4]

Nc1ccc(C(=O)O)cc1
inactive: activation [16] 2.28% | outcome [4]

Oc1cccc(O)c1
inactive: activation [16] -2.84% | outcome [4]

Cc1cc(=O)[nH]c(=S)[nH]1
inactive: activation [16] 0.173% | outcome [4]
